Assay outcomes from PubChem.
An excerpt weighted towards active compounds, which were near 3.4% of everything screened.
hgDAF12 agonist: hgDAF-12 agonism, primary luciferase screen. hit rate 1.8% among 370,000. activation, % at 6.8 µM. HEK293 GAL4-hgDAF12 UAS-luciferase reporter, agonist luminescence; normalized to butyrate control;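 active means activation above a cutoff set at the mean of all screened compounds plus 3 SD, cut at about 10% in these data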;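 further: 0% = DMSO wells and 100% = sodium butyrate wells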
hcDAF-12 act: H. contortus DAF-12 activation, primary screen | hit rate 1.4% among 370,000 | HEK293 hcDAF-12 lit1-tk-luc reporter, luminescence; 0% DMSO, 100% Δ7-dafachronic acid | activation, % at 6.8 µM | AID 652067;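 active means activation above the mean of all tested compounds plus 3 SD, cut at about 5.5% in these data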;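 further: 100% = response to 3 µM Δ7-dafachronic acid high control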
NF-kB expr up: raises NF-kB expression in human neuronal cells | NF-kB reporter expression; active compounds read high | fold change at 12.5 µM | hit rate 1.6% among 190,000 | AID 1239; in the data active means fold change above about 3.3
APP 5'UTR act: APP 5'UTR luciferase reporter activation. activation, % at 2 µM. hit rate 1% among 190,000. AID 1276. SH-SY5Y APP 5'UTR luciferase reporter, luminescence; zero percent = DMSO vehicle wells;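 active means activation above a set limit, based on mean plus 3 SD of controls, cut at about 140% in these data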
ssDAF-12 act: activators of S. stercoralis DAF-12 nuclear receptor; hit rate 1% among 370,000; activation, % at 6.8 µM; HEK293 ssDAF-12/GRIP1 lit1-tk-luc reporter, luminescence; % of 3 µM dafachronic acid response;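 active means activation above the mean over all tested compounds plus 3 SD, cut at about 0.9% in these data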;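 further: 0% = DMSO-only wells and 100% = 3 µM delta7-dafachronic acid wells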
hgDAF12 ag: confirmation of H. glycines DAF-12 agonists; shares compounds with hgDAF12 agonist; HEK293 GAL4-hgDAF12 luciferase reporter, agonist mode; percent of butyrate response; activation, % at 6.8 µM; hit rate 80% among 3,300; AID 743050;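 active means mean activation over triplicate wells above the hit cutoff derived from the earlier primary screen, cut at about 11% in these data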;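 further: 0% = DMSO low control and 100% = 2 mM sodium butyrate high control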
LXRb DAF12 ctr: activates human LXR-beta, counter-screen for DAF-12 agonists; HEK293 Gal4-LXR luciferase reporter, 24 h; shares compounds with hgDAF12 agonist; 3,300 tested, under 10 active; activation, % at 6.8 µM;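 active means mean activation of the triplicate above a set limit carried over from the primary screen, none filed active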
Target sequence (P55055 whole entry, looked up, the tested form may be a part): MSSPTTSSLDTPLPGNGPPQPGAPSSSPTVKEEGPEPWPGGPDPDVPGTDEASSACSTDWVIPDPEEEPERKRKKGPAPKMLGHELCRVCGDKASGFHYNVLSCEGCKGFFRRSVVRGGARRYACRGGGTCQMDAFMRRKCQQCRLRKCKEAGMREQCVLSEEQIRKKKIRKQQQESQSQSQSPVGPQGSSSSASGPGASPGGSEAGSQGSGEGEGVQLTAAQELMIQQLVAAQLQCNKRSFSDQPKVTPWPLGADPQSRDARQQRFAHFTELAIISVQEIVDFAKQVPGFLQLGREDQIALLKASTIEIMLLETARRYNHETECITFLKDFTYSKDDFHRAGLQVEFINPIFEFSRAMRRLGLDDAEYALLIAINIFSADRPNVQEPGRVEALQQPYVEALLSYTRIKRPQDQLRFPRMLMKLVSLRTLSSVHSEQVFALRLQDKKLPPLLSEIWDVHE
An asterisk follows results filed as active.

Results for CCCc1nc2c(C)cc(Br)cn2c1Cc1ccsc1 ?
hgDAF12 agonist: 7; hcDAF-12 act: 1; ssDAF-12 act: 0

Results for Cc1ccsc1C(=O)NNC(=O)C1CC=CCC1C(=O)O (configuration not stated) ?
hgDAF12 agonist: 17*; hcDAF-12 act: 5; NF-kB expr up: 1.5; APP 5'UTR act: 58; ssDAF-12 act: 1.4*; hgDAF12 ag: 5; LXRb DAF12 ctr: 0

What do the screens show for `CC(C)c1ccc(NC(=S)NC2CCCCCC2)cc1`?
hgDAF12 agonist: 16*; hcDAF-12 act: 2; NF-kB expr up: 1.1; APP 5'UTR act: 40; ssDAF-12 act: -1; hgDAF12 ag: 9; LXRb DAF12 ctr: 0

How did COC(=O)[C@]12C[C@H](CC(=O)N3CCC(c4ccccc4)CC3)C(=O)N(Cc3ccco3)C1=C[C@H](C(C)C)O[C@@H]2C1CC1 do in these assays?
hgDAF12 agonist: -3; hcDAF-12 act: -3; ssDAF-12 act: 0

How did O=C(NCCN1CCOCC1)c1cc(-c2cccs2)on1 do in these assays?
hgDAF12 agonist: 20*; hcDAF-12 act: 1; NF-kB expr up: 5.8*; APP 5'UTR act: 20; ssDAF-12 act: 0; hgDAF12 ag: 29*; LXRb DAF12 ctr: 0

How did CC(=O)c1ccc(NC(=O)c2ccc(C)c(Br)c2)cc1 do in these assays?
hgDAF12 agonist: 16*; hcDAF-12 act: 5.7*; NF-kB expr up: 4*; APP 5'UTR act: 203*; ssDAF-12 act: 0; hgDAF12 ag: 18*; LXRb DAF12 ctr: 1

Results for CC1(c2nnnn2-c2ccc3c(c2)OCCO3)CSCC(=O)N1CCc1c[nH]c2ccccc12 (configuration not stated) ?
hgDAF12 agonist: 2; hcDAF-12 act: -2; ssDAF-12 act: -1

Results for COc1ccccc1NS(=O)(=O)c1cccc(NC(=O)Nc2ccccc2)c1 ?
hgDAF12 agonist: -1; hcDAF-12 act: -4; NF-kB expr up: 1.1; APP 5'UTR act: -12; ssDAF-12 act: -2

Results for COc1cccc(Nc2nc(-c3cccc(N4C(=O)c5ccccc5C4=O)c3)cs2)c1 ?
hgDAF12 agonist: 4; hcDAF-12 act: 0; NF-kB expr up: 1.6; APP 5'UTR act: 19; ssDAF-12 act: -1

How did CCCCN1CCc2c([nH]c3ccc(C)cc23)C1=O do in these assays?
hgDAF12 agonist: 15*; hcDAF-12 act: 4; NF-kB expr up: 3.2; APP 5'UTR act: 123; ssDAF-12 act: 1; hgDAF12 ag: 9; LXRb DAF12 ctr: 0

Results for O=C1N2Cc3ccccc3C2CS(=O)(=O)N1CCc1ccccc1 (configuration not stated) ?
hgDAF12 agonist: 4; hcDAF-12 act: -1; ssDAF-12 act: -2

Results for O=C(Nc1cccc(Cl)c1)c1ccc(OC(=S)N2CCOCC2)cc1 ?
hgDAF12 agonist: 19*; hcDAF-12 act: 1; NF-kB expr up: 1.9; APP 5'UTR act: 157*; ssDAF-12 act: -1; hgDAF12 ag: 7; LXRb DAF12 ctr: 0

Results for Cc1ccc(C)c(NC(=O)c2cc(-c3ccc(Cl)cc3)nc3ccccc23)c1 ?
hgDAF12 agonist: 15*; hcDAF-12 act: -1; ssDAF-12 act: -1; hgDAF12 ag: 1; LXRb DAF12 ctr: 0

How did CCc1nnc(NC(=O)Nc2ccc(OC)cc2)s1 do in these assays?
hgDAF12 agonist: 4; hcDAF-12 act: 0; NF-kB expr up: 2.1; APP 5'UTR act: 14; ssDAF-12 act: -1

How did COc1ccc2nc(Nc3ccccc3)sc2c1 do in these assays?
hgDAF12 agonist: 26*; hcDAF-12 act: 5; NF-kB expr up: 8.1*; APP 5'UTR act: 111; ssDAF-12 act: 0; hgDAF12 ag: 14*; LXRb DAF12 ctr: 1

How did CC(=O)c1sc(NC(=O)c2ccc(C(C)(C)C)cc2)nc1C do in these assays?
hgDAF12 agonist: 13*; hcDAF-12 act: 6.2*; NF-kB expr up: 2.8; APP 5'UTR act: 73; ssDAF-12 act: 1; hgDAF12 ag: 19*; LXRb DAF12 ctr: 1

What do the screens show for `Cc1cccc2nc(CSc3ccccc3C(=O)O)cn12`?
hgDAF12 agonist: 6; hcDAF-12 act: 2; NF-kB expr up: 1.1; APP 5'UTR act: 4; ssDAF-12 act: 0

Results for O=C(NNC(=S)Nc1ccccc1)c1cccc(Br)c1 ?
hgDAF12 agonist: 3; hcDAF-12 act: 3; NF-kB expr up: 1.6; APP 5'UTR act: 84; ssDAF-12 act: 0

How did COC1=C[C@H](C(=O)NC2CCN(Cc3ccccc3)CC2)C(C)C(c2ccccc2)CC1=O (some centres not stated) do in these assays?
hgDAF12 agonist: 2; hcDAF-12 act: 0; ssDAF-12 act: -1

Results for C/C(=N\NC(=O)c1cc2ccccc2cc1O)c1ccc(C)o1 ?
hgDAF12 agonist: -1; hcDAF-12 act: 0; ssDAF-12 act: -1

What do the screens show for `O=C(CCl)Nc1ccc(N=Nc2ccccc2)cc1`?
hgDAF12 agonist: 5; hcDAF-12 act: 3; NF-kB expr up: 3.1; APP 5'UTR act: 31; ssDAF-12 act: 0

What do the screens show for `Cc1ccc(C(=O)COC(=O)c2ccc(O)cc2)cc1`?
hgDAF12 agonist: 14*; hcDAF-12 act: 0; NF-kB expr up: 6.2*; APP 5'UTR act: 149*; ssDAF-12 act: -1; hgDAF12 ag: 8; LXRb DAF12 ctr: 0

What do the screens show for `Brc1ccc(-c2nn3c(-c4ccccc4)nnc3s2)cc1`?
hgDAF12 agonist: -2; hcDAF-12 act: -3; ssDAF-12 act: -1

Results for O=C(CSC1CCc2ccccc21)NNC(=O)Nc1ccc(Cl)cc1 (configuration not stated) ?
hgDAF12 agonist: 16*; hcDAF-12 act: 6.5*; ssDAF-12 act: 1; hgDAF12 ag: 8; LXRb DAF12 ctr: 0

Results for Cc1ccc(-n2c(Cc3cccs3)nnc2SCc2ccc([N+](=O)[O-])cc2)cc1 ?
hgDAF12 agonist: -3; hcDAF-12 act: -3; ssDAF-12 act: -2

Results for COc1ccc(NC(=O)CN2C(=O)c3cccc4cccc2c34)c(OC)c1 ?
hgDAF12 agonist: -1; hcDAF-12 act: -2; NF-kB expr up: 1.1; APP 5'UTR act: 1; ssDAF-12 act: -1

How did Cc1nn(-c2ccccn2)c2c1-c1nc(N)ncc1CC2 do in these assays?
hgDAF12 agonist: 18*; hcDAF-12 act: 1; NF-kB expr up: 1.7; APP 5'UTR act: 45; ssDAF-12 act: 0; hgDAF12 ag: 10*; LXRb DAF12 ctr: 0

How did COc1cc(O)c(C(CC(=O)N2CCCC(C)C2)c2ccccc2)c(OC)c1 (configuration not stated) do in these assays?
hgDAF12 agonist: 2; hcDAF-12 act: 1; ssDAF-12 act: -1

How did O=[N+]([O-])c1cccc(NC(=S)N2CCCC2)c1 do in these assays?
hgDAF12 agonist: 0; hcDAF-12 act: 0; ssDAF-12 act: -1

What do the screens show for `COc1ccc2nc(NC(=O)c3ccc(F)cc3)sc2c1`?
hgDAF12 agonist: 14*; hcDAF-12 act: 0; ssDAF-12 act: 0; hgDAF12 ag: 13*; LXRb DAF12 ctr: 1

Results for CCCCNC(=O)C1(C(=O)c2ccc(OC)cc2)CC(C(=O)OCC)=NO1 (configuration not stated) ?
hgDAF12 agonist: 0; hcDAF-12 act: -1; ssDAF-12 act: -1
